Active and inactive are the calls of the source.
How the values were obtained:
[1] = small molecules captured by biotinylated probe aFSTL3 – biochemical, small-molecule microarray, fluorescence 635/667, stem cell growth factor project, primary screen (AID 1064); settings: higher = more signal;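 further: measures binding of the biotinylated anti-FSTL3 antibody to printed compounds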
[2] = binders from COS7 lysate, DM2A8 probe, primary screen, torsin A project, cell lysate, small-molecule microarray, fluorescence 635/667 (AID 1065); settings: higher = more signal, COS7 lysate expressing mutant human TOR1A
[3] = small molecules captured by biotinylated probe aFGF2 – biochemical, small-molecule microarray, fluorescence 635/667, stem cell growth factor project, primary screen (AID 1067); settings: higher = more signal;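 further: measures binding of biotinylated aFGF2 protein to printed compounds on slides; z-score merges feature fluorescence and signal-to-noise across triplicate slides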
[4] = small molecules captured by biotinylated probe aFGF10 – biochemical, small-molecule microarray, fluorescence 635/667, stem cell growth factor project, primary screen (AID 1071); settings: higher = more signal;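 further: score merges 667 nm spot intensity and signal to noise from triplicate slides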
[5] = target: Neurogenic locus notch homolog protein 2 (Homo sapiens) (UniProt Q04721); experiment: small molecules binding Notch2 protein – biochemical, small-molecule microarray, 635 nm fluorescence, stem cell growth factors, primary screen (AID 1073); settings: higher = more signal
[6] = target: Pro-neuregulin-1, membrane-bound isoform (Homo sapiens) (UniProt Q02297); experiment: small molecules binding neuregulin-1 protein – biochemical, small-molecule microarray, fluorescence 635/667, psychiatric disease protein project, primary screen (AID 1075); settings: NRG1 binding, 635 nm fluorescence, higher = more signal;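 further: score combines 667 nm spot fluorescence with signal to noise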
[7] = tested on: Neuregulin-1 EGF-like domain; experiment: small molecules binding NRG1 EGF domain – biochemical, small-molecule microarray, 635 nm fluorescence, primary screen (AID 1081); settings: higher = more signal;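 further: binding of the protein to compounds printed on small-molecule microarray slides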
[8] = FRG1 expression reporter modulators in myotubes – cell-based, C2C12 myotubes, firefly/Renilla luciferase, luminescence, FRG1 inhibition for FSHD, primary screen (AID 1084); settings: FRG1 promoter luciferase, higher = more signal, called active from +8 up or from −8 down
[9] = small molecules captured by biotinylated probe aFST – biochemical, small-molecule microarray, fluorescence 635/667, stem cell growth factor project, primary screen (AID 1086); settings: higher = more signal;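 further: score merges 667 nm fluorescence with signal-to-noise of each printed compound spot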
[10] = binders of probe aHhip on microarray, primary screen, stem cell growth factor project, biochemical, small-molecule microarray, fluorescence 635/667 (AID 1087); settings: higher = more signal;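 further: score merges spot fluorescence at 667nm with spot signal to noise ratio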
[11] = tested on: PRMT1 (protein arginine N-methyltransferase 1); experiment: small molecules binding arginine methyltransferase PRMT1 – biochemical, small-molecule microarray, 635 nm fluorescence, primary screen (AID 1088); settings: higher = more signal;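 further: binding of Prmt1 protein to compounds spotted on small-molecule microarray slides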
[12] = growth effects on S. cerevisiae YJM789 – YJM789 clinical isolate, OD600, 24 h, basal, primary screen (AID 1089); settings: higher = more signal, called active from +8 up or from −8 down;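 further: growth of clinical yeast isolate S. cerevisiae YJM 789 seeded 1000 cells per well; test concentration not given here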
[13] = S. pombe growth modifiers, basal conditions – strain 972, OD600, 24 h, no modulator, primary screen (AID 1090);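 further: basal condition with compound alone and no growth modifier present; test concentration not given here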; settings: S. pombe 972 growth, higher = more signal, called active from +8 up or from −8 down
[14] = budding yeast growth modifiers under rapamycin – strain BY4716, OD600, 96 h, primary screen (AID 1091); further: test concentration not given here; settings: S. cerevisiae BY4716 + rapamycin, higher = more signal, called active from +8 up or from −8 down
[15] = target: Torsin-1A-interacting protein 2 (Homo sapiens) (UniProt Q8NFQ8); experiment: small molecules binding lysate-expressed LULL1 – cell lysate, human LULL1 lysate, 635/667 nm fluorescence, primary screen (AID 1092); settings: small-molecule microarray, hLULL1 lysate binding, 635 nm fluorescence; higher = more signal;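 further: probe is lysate of COS7 cells overexpressing human LULL1; score merges per-feature 667 nm fluorescence with signal-to-noise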
[16] = optical density change of DRC41 E. coli – strain DRC41, OD650, 24 h, E. coli filamentation project, primary screen (AID 1093);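 further: MC1000 strain lacking acrAB efflux and sulA so SOS filamentation is blocked; test concentration not given here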; settings: E. coli DRC41 growth, higher = more signal, called active from +8 up or from −8 down
[17] = probe aLefty2 binding to arrayed compounds – biochemical, biotinylated probe, 635/667 nm fluorescence, primary screen (AID 1094); settings: small-molecule microarray, higher = more signal;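 further: score merges spot fluorescence near 667 nm with spot signal-to-noise ratio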
[18] = tested on: Noggin (protein binding on small-molecule microarray); experiment: small molecules binding Noggin protein – biochemical, 635/667 nm fluorescence, primary screen (AID 1095); settings: 635 nm fluorescence, higher = more signal;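 further: score merges 667 nm feature fluorescence with signal to noise over triplicate slides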
[19] = target: Neurogenic locus notch homolog protein 3 (Homo sapiens) (UniProt Q9UM47); experiment: small molecules binding NOTCH3 protein – biochemical, 635/667 nm fluorescence, primary screen (AID 1096); settings: small-molecule microarray, 635 nm fluorescence, higher = more signal
[20] = probe aEGFR binding to arrayed compounds – biochemical, biotinylated probe, 635/667 nm fluorescence, primary screen (AID 1097); settings: small-molecule microarray, higher = more signal;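 further: probe is a biotinylated anti-EGFR antibody binding compounds printed on slides; score combines fluorescence near 667 nm and signal to noise of each spot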

Chain of Neurogenic locus notch homolog protein 2 (Homo sapiens) (Q04721 whole entry, looked up, canonical isoform): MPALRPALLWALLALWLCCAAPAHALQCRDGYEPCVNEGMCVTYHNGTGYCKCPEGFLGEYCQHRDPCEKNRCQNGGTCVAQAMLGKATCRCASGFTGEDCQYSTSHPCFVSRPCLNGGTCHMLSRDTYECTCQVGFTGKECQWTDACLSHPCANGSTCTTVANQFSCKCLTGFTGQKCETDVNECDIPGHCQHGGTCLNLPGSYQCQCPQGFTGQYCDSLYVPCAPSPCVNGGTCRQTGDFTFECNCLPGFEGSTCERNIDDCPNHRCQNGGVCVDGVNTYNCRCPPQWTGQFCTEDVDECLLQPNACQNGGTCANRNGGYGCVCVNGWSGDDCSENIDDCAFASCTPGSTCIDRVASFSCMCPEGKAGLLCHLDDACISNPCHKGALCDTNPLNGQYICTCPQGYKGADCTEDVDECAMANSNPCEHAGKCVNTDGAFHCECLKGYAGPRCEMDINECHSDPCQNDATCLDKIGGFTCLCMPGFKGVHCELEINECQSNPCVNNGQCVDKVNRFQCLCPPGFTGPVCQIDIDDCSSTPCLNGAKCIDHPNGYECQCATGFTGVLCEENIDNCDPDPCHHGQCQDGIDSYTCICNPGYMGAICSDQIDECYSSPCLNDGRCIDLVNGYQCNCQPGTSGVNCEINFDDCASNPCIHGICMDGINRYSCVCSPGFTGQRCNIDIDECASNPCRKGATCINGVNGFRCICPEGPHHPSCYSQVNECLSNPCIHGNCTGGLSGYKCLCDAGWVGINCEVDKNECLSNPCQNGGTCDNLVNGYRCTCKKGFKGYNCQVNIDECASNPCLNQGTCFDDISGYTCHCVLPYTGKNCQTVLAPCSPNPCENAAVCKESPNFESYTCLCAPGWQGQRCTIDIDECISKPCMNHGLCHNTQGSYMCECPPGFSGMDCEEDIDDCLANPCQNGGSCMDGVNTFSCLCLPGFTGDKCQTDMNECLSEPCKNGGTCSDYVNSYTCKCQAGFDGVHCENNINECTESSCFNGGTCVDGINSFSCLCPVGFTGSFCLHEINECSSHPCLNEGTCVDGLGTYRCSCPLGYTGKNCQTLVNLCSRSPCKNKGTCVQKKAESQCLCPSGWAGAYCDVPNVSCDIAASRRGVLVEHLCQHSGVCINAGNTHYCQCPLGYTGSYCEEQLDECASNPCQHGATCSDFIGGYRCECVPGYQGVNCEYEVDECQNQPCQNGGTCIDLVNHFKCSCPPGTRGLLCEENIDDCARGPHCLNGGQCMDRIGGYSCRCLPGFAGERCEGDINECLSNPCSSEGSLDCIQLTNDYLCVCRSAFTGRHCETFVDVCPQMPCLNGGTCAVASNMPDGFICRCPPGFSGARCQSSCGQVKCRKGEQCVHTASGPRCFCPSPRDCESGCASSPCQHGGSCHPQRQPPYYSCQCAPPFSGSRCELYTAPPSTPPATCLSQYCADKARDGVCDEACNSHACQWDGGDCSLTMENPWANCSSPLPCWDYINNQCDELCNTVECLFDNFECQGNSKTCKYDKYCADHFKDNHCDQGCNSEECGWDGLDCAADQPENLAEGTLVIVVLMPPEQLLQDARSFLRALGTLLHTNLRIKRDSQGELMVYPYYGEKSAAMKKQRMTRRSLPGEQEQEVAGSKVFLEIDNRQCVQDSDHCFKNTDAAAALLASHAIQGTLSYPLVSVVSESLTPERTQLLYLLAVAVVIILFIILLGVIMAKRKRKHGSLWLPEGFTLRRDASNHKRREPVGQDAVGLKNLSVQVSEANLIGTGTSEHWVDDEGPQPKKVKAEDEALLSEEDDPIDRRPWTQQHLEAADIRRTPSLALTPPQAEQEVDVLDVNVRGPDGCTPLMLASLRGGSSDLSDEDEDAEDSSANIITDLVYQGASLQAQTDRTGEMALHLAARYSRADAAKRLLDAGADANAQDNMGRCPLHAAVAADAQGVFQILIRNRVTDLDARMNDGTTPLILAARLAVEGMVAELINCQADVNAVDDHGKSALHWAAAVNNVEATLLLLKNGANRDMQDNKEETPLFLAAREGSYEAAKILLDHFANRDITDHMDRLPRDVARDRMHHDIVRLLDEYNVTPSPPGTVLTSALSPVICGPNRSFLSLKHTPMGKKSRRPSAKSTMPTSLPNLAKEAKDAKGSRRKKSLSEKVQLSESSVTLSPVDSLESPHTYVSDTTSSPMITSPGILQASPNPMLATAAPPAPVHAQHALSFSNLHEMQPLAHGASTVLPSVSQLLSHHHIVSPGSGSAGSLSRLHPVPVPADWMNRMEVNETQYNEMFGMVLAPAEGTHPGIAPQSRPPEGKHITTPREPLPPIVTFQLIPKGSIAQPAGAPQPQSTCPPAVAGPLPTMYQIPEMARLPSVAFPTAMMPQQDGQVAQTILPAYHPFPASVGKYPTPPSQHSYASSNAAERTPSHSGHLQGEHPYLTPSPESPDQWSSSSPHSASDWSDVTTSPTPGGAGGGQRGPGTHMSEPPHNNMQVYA
Chain of Torsin-1A-interacting protein 2 (Homo sapiens) (Q8NFQ8 whole entry, looked up): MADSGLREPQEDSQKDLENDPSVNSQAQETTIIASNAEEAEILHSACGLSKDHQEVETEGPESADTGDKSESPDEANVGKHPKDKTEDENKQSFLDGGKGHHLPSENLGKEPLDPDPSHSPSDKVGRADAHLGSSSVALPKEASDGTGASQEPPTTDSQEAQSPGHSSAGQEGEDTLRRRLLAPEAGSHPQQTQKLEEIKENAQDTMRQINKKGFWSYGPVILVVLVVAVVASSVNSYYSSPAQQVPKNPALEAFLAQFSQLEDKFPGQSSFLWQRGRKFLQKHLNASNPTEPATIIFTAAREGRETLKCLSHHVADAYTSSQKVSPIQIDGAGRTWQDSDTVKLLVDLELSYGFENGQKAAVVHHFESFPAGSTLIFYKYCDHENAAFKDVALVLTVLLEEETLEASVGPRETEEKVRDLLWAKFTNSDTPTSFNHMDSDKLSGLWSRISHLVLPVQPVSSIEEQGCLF
Chain of Pro-neuregulin-1, membrane-bound isoform (Homo sapiens) (Q02297 whole entry, looked up, the tested form may be a part, canonical isoform): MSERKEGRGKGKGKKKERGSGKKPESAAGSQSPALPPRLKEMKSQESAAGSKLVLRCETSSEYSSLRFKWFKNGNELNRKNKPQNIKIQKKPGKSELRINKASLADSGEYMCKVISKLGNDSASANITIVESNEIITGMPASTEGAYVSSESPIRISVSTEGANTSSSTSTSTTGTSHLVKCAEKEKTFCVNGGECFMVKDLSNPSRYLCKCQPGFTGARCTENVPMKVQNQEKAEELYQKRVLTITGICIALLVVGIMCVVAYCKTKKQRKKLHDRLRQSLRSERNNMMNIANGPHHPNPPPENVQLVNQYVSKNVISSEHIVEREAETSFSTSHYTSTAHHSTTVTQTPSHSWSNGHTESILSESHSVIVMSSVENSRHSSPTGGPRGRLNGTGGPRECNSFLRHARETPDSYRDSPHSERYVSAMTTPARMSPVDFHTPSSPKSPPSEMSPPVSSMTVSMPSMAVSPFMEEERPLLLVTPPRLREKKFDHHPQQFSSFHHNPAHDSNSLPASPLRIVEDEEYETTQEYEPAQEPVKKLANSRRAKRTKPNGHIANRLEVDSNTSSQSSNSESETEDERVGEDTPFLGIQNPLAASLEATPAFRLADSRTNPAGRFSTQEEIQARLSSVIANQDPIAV

Compound | composite z-score [1] | composite z-score [2] | composite z-score [3] | composite z-score [4] | composite z-score [5] | composite z-score [6] | composite z-score [7] | z-score [8] | composite z-score [9] | composite z-score [10] | composite z-score [11] | z-score [12] | z-score [13] | z-score [14] | composite z-score [15] | z-score [16] | composite z-score [17] | composite z-score [18] | composite z-score [19] | composite z-score [20]
COc1ccc([Si](C)(C)[C@@H]2[C@@H](CC(=O)N(CCO)Cc3ccccc3)O[C@]3(C(=O)N(Cc4ccc(N5C(=O)c6cccc7cccc5c67)cc4)c4ccccc43)[C@H]2C)cc1 | -0.0031 | 0.407 | -0.0876 | 0.181 | 0.494 | 0.933 | 0.956 | -1.76 (inactive) | -0.0542 | -0.353 | 1.57 | 0.655 (inactive) | 0.27 (inactive) | 3.51 (inactive) | 1.63 | 0.309 (inactive) | -0.0785 | 0.77 | 0.223 | -0.116
COC(=O)C(CC#Cc1ccc2c(c1)[C@]1(C(=O)N2)[C@H](c2ccc(OCCO)cc2)N2[C@H](c3ccccc3)[C@H](c3ccccc3)OC(=O)[C@H]2[C@@H]1C(=O)N1CCCCCCC1)C(=O)OC | 3.41 | 1.91 | 0.826 | 1.21 | 1.14 | 1.93 | 1.27 | -0.378 (inactive) | 3.21 | 1.45 | 1.54 | 1.37 (inactive) | 0.736 (inactive) | 2.56 (inactive) | 3.95 | -0.611 (inactive) | 1.54 | 1.84 | 1.03 | 1.17
C[N+](C)(C)CCCC[C@@H]1NC(=O)[C@H]2C[C@@H](C(=O)NCCCCCNC(=O)CS)[C@@H](c3cccc(OCCO)c3)N2C1=O | -0.121 | 0.348 | -0.102 | 0.0107 | -0.324 | 1.5 | 0.785 | -0.474 (inactive) | 0.0685 | 0.0373 | -0.248 | -0.802 (inactive) | -0.693 (inactive) | -0.451 (inactive) | 1.36 | 0.469 (inactive) | -0.152 | 0.378 | -0.36 | -0.127
COc1ccc(C(O)C2C=CC3C(=O)N(C)C(=O)C3N2N(c2ccccc2)c2ccccc2)cc1 (stereo not given) | 0.967 | 1.17 | 0.0148 | 0.209 | 1.41 | 0.941 | 1.22 | 0.57 (inactive) | 0.982 | 0.0972 | 0.923 | -0.054 (inactive) | 0.733 (inactive) | 1.08 (inactive) | 2.18 | -0.994 (inactive) | 0.276 | 0.269 | 0.791 | -0.111
CC(C)(C)OC(=O)CC[C@]1(C(=O)NCC(O)CO)N=C(c2ccc(OCCCO)cc2)O[C@H]1c1ccccc1N=[N+]=[N-] (stereo not given in full) | 0.929 | 1.34 | 0.171 | 0.53 | 1.02 | 1.58 | 1.17 | 3.99 (inactive) | 0.967 | -0.189 | 0.98 | -0.652 (inactive) | -0.0793 (inactive) | -0.517 (inactive) | 3.62 | 0.821 (inactive) | 0.595 | 0.187 | 0.398 | 0.0506
